Sm TGR block – blocks Schistosoma mansoni thioredoxin glutathione reductase. Q962Y6. purified TGR, DTNB reduction, TNB absorbance 405 nm. AID 485364. actives 3% (n = 360,000). Potency, µM (top dose mostly 114 µM), for the others: at the highest dose activity change, negative = inhibition, most hits filed as inhibitors; also: % is scaled to controls: 0 for no effect and ±100 for the full control effect; nearly all actives have a fitted effect of over 60% in size
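First, TGR (20 nM dispensed) and NADPH were mixed with compound. Second, a 15 min room-temperature incubation followed. Third, further NADPH and then DTNB were added to start the reaction. Finally, TNB absorbance was monitored kinetically.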
SARS PLpro yeast – SARS-CoV PLP inhibition in yeast; S. cerevisiae expressing SARS-CoV PLpro, growth rescue; Potency, µM (doses to about 32.9 µM), inactives show at the top dose activity, positive = growth rescue, hits mostly activators; actives 0.19% (n = 330,000); calls by dose curve; also: 0% is about no effect; nearly all actives have a fitted effect of over 55% in size
Pf growth 48h – inhibits P. falciparum growth in the first generation, 48 h; P. falciparum luciferase growth in erythrocytes, 48 h; Potency, µM (highest dose often 28.7 µM), for the others: at the top dose activity change, negative = inhibition, hits mostly inhibitors; actives 5.9% (n = 310,000); also: % is scaled to controls: 0 for no effect and ±100 for the full control effect
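Parasite viability was followed by luminescence of a genomically integrated firefly luciferase. Cultures held 0.1% parasitemia at 2% hematocrit (final), incubated under 5% CO2 at 37 C.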
Pf growth 96h – P. falciparum growth inhibition at 96 hours. P. falciparum luciferase reporter growth, 96 h. Potency, µM (top dose mostly 28.7 µM), for inactives: top-dose activity change, negative = inhibition, actives largely listed as inhibitors. actives 6.9% (n = 320,000). AID 504834; also: % is scaled to controls: 0 for no effect and ±100 for the full control effect
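Compounds incubated with erythrocytes infected by luciferase-expressing P. falciparum (2% hematocrit, 0.05% parasitemia final) for 96 hours, 37 C in 5% CO2. Growth inhibition scored as decreased luciferase luminescence.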
Starred values were filed as active, the others as inactive; ? = inconclusive; . = no result shown; [ ] = remark or other dose. An excerpt weighted towards active compounds, which were near 12% of everything screened. Unless noted, calls follow the shape of the dose curve; as a rule, active = well fitted curve in the direction sought with a large enough effect; inconclusive = small, poorly fitted or top-dose-only effect, or another doubt; inactive = no such curve, though single readings can be large; an effect the other way counts as inactive or inconclusive. Potency is read from the fitted curve at half-maximal effect.

SMILES | Sm TGR block | SARS PLpro yeast | Pf growth 48h | Pf growth 96h
Cc1ccc2[nH]c(=O)c(CN(CCN3CCOCC3)C(=O)Nc3ccccc3F)cc2c1 | -7% | 6% | ? | 7%[5.75 µM]
O=C(CSCc1ccccc1)N1CCN(C(=O)c2ccco2)CC1 | 45µM* | 20% | 6% | .
Cc1cc(Cl)ccc1NC(=O)COC(=O)c1cc([N+](=O)[O-])ccc1N1CCOCC1 | -3% | -3% | ? | -3%
CCCOc1ccc(-c2nonc2NC(=O)c2cc(OC)c(OC)c(OC)c2)cc1OCCC | -2% | . | . | .
S=C1SCN(Cc2ccco2)CN1Cc1ccco1 | 0% | -7% | ? | 4.7µM*
Cc1ccc(S(=O)(=O)N2CCC[C@H]2C(=O)OCC(=O)Nc2ccc3c(c2)OCO3)cc1 | . | 1% | . | .
CC(=O)Nc1ccc(NC(=O)CSc2nnc(-c3ccco3)n2Cc2ccco2)cc1 | -18% | 1% | -19% | ?
Cc1ccc(-c2nnn(CC(=O)N(CC(=O)NC3CCCCC3)c3ccc(F)c(Cl)c3)n2)o1 | 1% | -8% | -19% | -6%
CC(=O)NCCC(=O)Nc1cc(S(=O)(=O)N2CCOCC2)ccc1N1CCCC1 | 1% | 1% | 12µM* | 0%
O=C(NCCc1ccccc1)c1ccc2nc(-c3ccco3)c(-c3ccco3)nc2c1 | 1.3µM* | -3% | . | -14%
O=C(CSc1ccc2c(c1)OCCO2)N1CCN(c2ccccc2)CC1 | 5% | 2% | 19% | 12%
CC(C)C(=O)Nc1ccc(N2CCN(C(=O)c3cccs3)CC2)cc1 | -16% | 2% | -15% | ?
CC(=O)c1sc(NC(=O)c2ccc(Cn3cc(Br)cn3)o2)nc1C | 50µM* | -7% | 9% | 54%
Cc1nc(-c2ccc(F)cc2)c(CC(=O)N(C)CC(=O)Nc2ccc(Br)cc2C)s1 | 4% | -4% | 5.2µM* | ?
COc1cc(NS(=O)(=O)c2ccc3c(c2)CC(C)N3C(=O)C2CCC2)cc(OC)c1OC (configuration not stated) | -2% | . | . | .
CCOC(=O)N1CCc2c(sc(NC(=O)c3ccc(S(=O)(=O)N4CCCC4)cc3)c2C#N)C1 | -18% | 25% | 12µM* | ?
COc1ccc(CNC(=O)c2c(-c3c(F)cccc3Cl)noc2C)cc1 | -10% | 0% | -22% | 9%
Cc1ccc(C=Nc2ccccc2C(N)=O)o1 | -8% | -24% | 155% | 202%
CCn1cc(CN2CCC(n3nccc3NC(=O)CCCc3ccccc3)CC2)cn1 | 0% | 8% | ? | 4%
Cc1ccc(-c2onc(C)c2C)cc1S(=O)(=O)NCc1ccc(N(C)C)cc1 | 2% | . | . | .
COc1ccc(CC(=O)NNC(=O)COc2ccc(C)cc2)cc1S(=O)(=O)N1CCOCC1 | 0% | 1% | -5% | 3%
CCn1nc(-c2ccccc2)c(-c2ccccc2)c(C(=O)Nc2nc(C)c(C(C)=O)s2)c1=O | 1% | . | . | .
CCOC(=O)C1CCCN(C/C(O)=C(\C#N)c2nc(-c3ccccc3)cs2)C1 (configuration not stated) | -9% | 2% | 28% | 13µM*
COc1ccc(-c2c(C#Cc3ccsc3)c3cc(-c4cccc5[nH]ccc45)ccc3n2C)cc1 | -18% | -8% | 1.3µM* | 2.3µM*
COc1ccc(NC(=O)c2c(-c3c(Cl)cccc3Cl)noc2C)c(OC)c1 | -2% | -7% | 1.7µM* | 29%
SMILES | Sm TGR block | SARS PLpro yeast | Pf growth 48h | Pf growth 96h
CCOc1ccc2[nH]c(=O)c(CN(Cc3ccco3)Cc3nnnn3Cc3ccccc3)cc2c1 | 22µM* | -4% | -18% | -17%
O=C(Cn1cccc(C(F)(F)F)c1=O)c1ccc(Cl)cc1 | 10% | -1% | ? | ?
O=C(NNC(=S)NCC1CCCO1)c1ccc(S(=O)(=O)N2CCOCC2)cc1 (configuration not stated) | -1% | 0% | -10% | 45%
CC(=O)c1cccc(NC(=O)C2CCN(C(=O)c3cccs3)CC2)c1 | -1% | -1% | -16% | ?
CC(C)c1cc(=O)oc2c3c4c(cc12)CCCN4CCC3 | 45µM* | -9% | 12µM* | 33%
Cc1ccc2nc(NC(=O)C3CCN(c4ncnc5sc(C)c(C)c45)CC3)sc2c1 | -1% | -2% | -5% | ?
O=C(O)c1cccc(-c2ccc3c(c2)OCO3)c1 | -2% | -3% | 7% | 3.7µM*
Cc1ccccc1OCCn1c(=O)sc2ccccc21 | 0% | -12% | 13µM* | 1%
CCn1cc(C(=O)NCCC(C)C)c(=O)c2cc(F)c(N3CCN(C(=O)c4ccco4)CC3)cc21 | 0% | 3% | ? | 2.3µM*
CCOC(=O)C1(CCc2ccccc2)CCN(Cc2cc(OC)c(OC)cc2OC)CC1 | -8% | -3% | ? | -7%
Fc1ccc(C2=NC(c3cccc(C(F)(F)F)c3)=Nc3ccccc3N2)cc1 | 3% | . | . | .
N#Cc1ccc(NC(=O)N2CCC(c3nc4c(nnn4Cc4cccc(Cl)c4)c(=O)[nH]3)CC2)cc1 | -26% | 1% | ? | 7.4µM*
CCOc1ccc2[nH]c3c(NCC(C)C)ncnc3c2c1 | 5% | 1% | 2.3µM* | 1.7µM*
COc1ccc(C(=O)Nc2ccccc2N2CCCCC2)cc1[N+](=O)[O-] | 10% | -2% | ? | 12µM*
Nc1c(N2CCOCC2)cc(Cl)c2nonc12 | 9% | -3% | 29% | 28%
Fc1ccc(CNC2CCN(Cc3ccccc3)CC2)cc1 | -16% | 1% | 9.3µM* | 1.2µM*
Cc1ccc(-c2nnn(CC(=O)N(CC(=O)NC(C)C)c3cnc4ccccc4c3)n2)o1 | 12% | -12% | -5% | -1%
COc1ccc(NC(=O)CCCOc2ccc(Cl)c(C)c2)cc1S(=O)(=O)N1CCOCC1 | . | 0% | . | .
O=C(NC(Cc1ccccc1)C(=O)N1CCC2(CC1)OCCO2)C1CCCCC1 (configuration not stated) | 1% | 0% | -3% | .
O=S(=O)(Nc1ccc(C(F)(F)F)cc1)c1ccc2c(c1)OCCO2 | 6% | . | . | .
COc1ccc(NC(C)=[N+](C)CCNS(=O)(=O)c2ccc(Cl)cc2)cc1 | 35µM* | -7% | 47% | 0%
Cc1cc2c(cc1C)CSC(c1ccc(O)cc1)SC2 | 13% | -6% | 72% | 1%
COCCn1c(C2CCCCC2)nc2sc3ccccc3c(=O)c2c1=O | -29% | 17% | 1.5µM* | 0%

Screening data: PubChem BioAssay, National Center for Advancing Translational Sciences (NCATS)
